# Data: PubChem BioAssay AID1835 (Johns Hopkins Ion Channel Center, 2009)
# The whole screen tested about 2,400 compounds, of which about 750 (31%) were called active. The list shows a part of the results. A number with no mark means an inactive call.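 Rule for the calls: active = median signal gain over dofetilide-blocked control wells reaching their mean plus 3 SD, so readout 1 at least 0; inactive = the rest.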
# Target: Voltage-gated inwardly rectifying potassium channel KCNH2 (Homo sapiens) (UniProt Q12809)
# Sequence (Q12809 whole entry, looked up): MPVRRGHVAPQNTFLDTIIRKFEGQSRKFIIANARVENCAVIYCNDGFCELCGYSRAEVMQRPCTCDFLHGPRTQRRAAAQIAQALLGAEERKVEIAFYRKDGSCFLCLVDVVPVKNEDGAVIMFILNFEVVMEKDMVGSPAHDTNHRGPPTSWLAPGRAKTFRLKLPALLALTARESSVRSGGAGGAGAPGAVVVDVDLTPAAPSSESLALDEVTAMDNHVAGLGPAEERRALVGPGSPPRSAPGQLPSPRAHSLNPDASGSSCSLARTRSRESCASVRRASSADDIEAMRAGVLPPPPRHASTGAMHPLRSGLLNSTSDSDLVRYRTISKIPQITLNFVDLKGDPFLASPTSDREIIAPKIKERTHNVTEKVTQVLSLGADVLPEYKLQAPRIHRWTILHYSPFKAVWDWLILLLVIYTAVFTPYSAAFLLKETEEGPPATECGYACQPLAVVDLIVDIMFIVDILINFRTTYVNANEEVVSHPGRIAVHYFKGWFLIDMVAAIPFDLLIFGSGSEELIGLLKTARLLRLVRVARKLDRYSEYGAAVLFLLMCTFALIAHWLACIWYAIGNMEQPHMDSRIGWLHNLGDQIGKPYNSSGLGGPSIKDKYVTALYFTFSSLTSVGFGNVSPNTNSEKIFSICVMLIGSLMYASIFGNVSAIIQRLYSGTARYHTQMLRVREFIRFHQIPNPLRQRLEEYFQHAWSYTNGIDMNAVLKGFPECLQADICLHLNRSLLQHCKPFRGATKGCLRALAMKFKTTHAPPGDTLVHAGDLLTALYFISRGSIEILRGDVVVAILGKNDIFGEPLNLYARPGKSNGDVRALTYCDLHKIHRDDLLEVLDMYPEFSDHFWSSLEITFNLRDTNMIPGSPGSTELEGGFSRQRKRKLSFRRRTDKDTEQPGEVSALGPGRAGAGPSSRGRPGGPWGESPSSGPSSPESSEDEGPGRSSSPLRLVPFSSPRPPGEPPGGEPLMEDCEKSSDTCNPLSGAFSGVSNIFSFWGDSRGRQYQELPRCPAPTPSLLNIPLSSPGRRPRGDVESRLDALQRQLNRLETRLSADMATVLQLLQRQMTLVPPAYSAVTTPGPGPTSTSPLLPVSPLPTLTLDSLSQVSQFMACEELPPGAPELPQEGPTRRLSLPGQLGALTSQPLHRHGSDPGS
# Assay: modulators restoring hERG flux under dofetilide – cell-based, thallium flux, duplicate retest, dofetilide IC70, confirmation (AID 1835)
# Settings: hERG cell line, FluxOR thallium flux, dofetilide-blocked; at 10 µM; hits give high values
row,Structure (SMILES),"activity increase over dofetilide control, less the hit threshold"
1,COc1cc(/C=N/Nc2nc(N3CCCC3)nc(N3CCCC3)n2)ccc1OCc1ccccc1F,-34%
2,COc1cccc2sc(Nc3nnc(-c4cccs4)o3)nc12,52% (active)
3,COc1ccccc1C(=O)NNC(=O)C(=O)NC(C)(C)C,21% (active)
4,COc1ccc(-c2csc(NC(=S)NC(=O)c3ccco3)n2)cc1,11% (active)
5,CC(=O)N1CCc2cc(S(=O)(=O)N3c4ccccc4CC3C)ccc21 (centres undefined),-14%
6,Cc1ccc(Cc2c[nH]c(=S)s2)cc1,44% (active)
7,COc1ccc(NC(=O)C2CC3CCC2C3)c(OC)c1 (centres undefined),-8%
8,S=c1[nH]nc(-c2ccc(Cl)cc2)n1Cc1ccccc1,-13%
9,O=C(C1CC1)N1N=C(c2ccccc2)CC1(O)C(F)(F)C(F)(F)F (centres undefined),-11%
10,Cc1cc(C)cc(OCc2nnc(SCC(=O)Nc3ccccc3)o2)c1,-19%
11,Cc1sc2ncnc(SCC(=O)c3ccc(O)cc3O)c2c1C,2% (active)
12,CCOC(=O)Cc1csc(NC(=S)NC(=O)c2ccccc2C)n1,3% (active)
13,CCC(=O)N(CC)c1nc(-c2ccc(OC)cc2)cs1,17% (active)
14,Cc1ccc(C(=O)Nc2nc3ccccc3c(=O)s2)cc1,53% (active)
15,CCCCC(=O)Nc1ccc(NCc2ccc(C)s2)cc1,14% (active)
16,CNC(=O)NC(=O)C(C)N1CCN(C/C=C/c2ccccc2)CC1 (centres undefined),-16%
17,O=C(CC1NC(=O)NC1=O)Nc1ccccc1 (centres undefined),-19%
18,O=C(c1ccco1)N(c1ccccn1)c1ccccn1,-13%
19,Cc1csc(NC(=O)C2C3C=CC(C3)C2C(=O)O)n1 (centres undefined),-19%
20,Cc1cc2ccccn2c1C(=S)NC(=O)c1ccccc1,50% (active)
21,Clc1cccc(OCCCN2CCCC2)c1Cl,2% (active)
22,CC[C@@H](C(=O)[C@@H](C)[C@@H](O)[C@H](C)CCc1ccc(C)c(O)c1C(=O)O)[C@H]1O[C@](CC)([C@H]2CC[C@](O)(CC)[C@H](C)O2)C[C@@H]1C,93% (active)
23,O=C(Nc1ccccc1C(=O)O)c1cccc(NC(=O)c2ccccc2Br)c1,-5%
24,O=C(CN1C(=O)c2ccccc2S1(=O)=O)NCCSCc1ccccc1Cl,-16%
25,COc1ccc(C(=O)NC(=S)N(C)C2CCCCC2)cc1Br,-5%
26,COc1ccc(N2CCN(C(=S)NC(=O)c3cccs3)CC2)c([N+](=O)[O-])c1,1% (active)
27,CC(C)c1ccc(CNc2nc3nc4c(c(=O)n3[nH]2)CCC4)cc1,-6%

row,Structure (SMILES),"activity increase over dofetilide control, less the hit threshold"
1,O=C(Nc1cccc(Br)c1)C1CCCC1,-11%
2,CC(C)CN(C(=O)COC(=O)CNC(=O)c1ccccc1F)c1c(N)n(Cc2ccccc2)c(=O)[nH]c1=O,-11%
3,CN(C)NC(=O)C(NC(=O)c1ccc(N)cc1)C12CC3CC(CC(C3)C1)C2 (centres undefined),-10%
4,O=S(=O)(NC(=S)NC1CCCCC1)c1ccc(Br)cc1,12% (active)
5,CCCN(C(=O)c1ccco1)c1nnc(-c2ccncc2)s1,5% (active)
6,Cc1ccc(/C=N/NC(=O)c2cc(-c3ccncc3)nc3ccccc23)o1,-22%
7,COc1cc(S(=O)(=O)n2cnc(C)c2)ccc1Cl,-20%
8,Cc1ccc(NC(=O)c2ccc3c(c2)OCO3)cc1Cl,-10%
9,COc1cccc(C=Nc2cc(C)cc(C)c2)c1O,3% (active)
10,Cc1ccc(/C=C(\NC(=O)c2ccccc2)C(=O)N2CCCCC2)cc1,-26%
11,COc1cc(C2NC(=O)NC(C)=C2C(=O)OCC2CCCCC2)ccc1O (centres undefined),-3%
12,O=C1c2ccccc2C(=O)N1Cc1nc2ccccc2c(=O)n1CCCn1ccnc1,-25%
13,Cc1ccc(-n2c(=S)[nH]c3sc4c(c3c2=O)CCC4)cc1,-1%
14,CCOC(=O)Cc1nc2ccccc2o1,5% (active)
15,CCC(C)NC(=O)CSc1ncnc2sccc12 (centres undefined),-7%
16,Cc1nn(CCC#N)c2nc(-c3ccccc3)cc(C(F)(F)F)c12,-11%
17,Cc1cc(-c2ccccc2)[nH]c(=O)c1S(=O)(=O)c1ccccc1,-17%
18,COc1cccc(N=Nc2ccc(O)c3ncccc23)c1,25% (active)
19,Cc1ccc(C(=O)NC(C)c2ccc(C)c(C)c2)s1 (centres undefined),-6%
20,CC(Oc1ccccc1F)C(=O)NC1CCS(=O)(=O)C1 (centres undefined),-9%
21,CCOC(=O)c1cnc(-n2nc(C)cc2C)nc1Nc1cccc(C(=O)O)c1,-2%
22,Cc1oc2cc(O)ccc2c(=O)c1N1C(=O)c2ccccc2C1=O,-4%
23,O=C(NC(=S)N(CCO)Cc1ccccc1)c1cc(Br)ccc1Cl,7% (active)
24,CC1CCCCC1n1c(=S)[nH]c2ccccc2c1=O (centres undefined),1% (active)
25,O=C(COC(=O)c1cc(S(=O)(=O)NCc2ccccc2)ccc1O)NCc1ccccc1,-7%
26,Cc1cccc(C(=O)NNC(=S)NC(=O)c2ccccc2)c1,-20%
27,Cc1ccc(C(=O)CC(=O)c2ccccc2C)c(O)c1,-3%
